Results on 85 molecules are retold here after article PMC9574860, “Chemical Toolkit for PARK7: Potent, Selective, and High-Throughput” (Journal of Medicinal Chemistry, 2022).

The whole screen tested about 7,900 compounds, of which about 400 (5.1%) showed an effect of 50% or more. The sample holds strong results, similar compounds and a random draw of the others, so the mix is not that of the screen.

Sequence of Parkinson's disease protein 7 (PARK7/DJ1) (Q99497 whole entry, looked up, the tested form may be a part): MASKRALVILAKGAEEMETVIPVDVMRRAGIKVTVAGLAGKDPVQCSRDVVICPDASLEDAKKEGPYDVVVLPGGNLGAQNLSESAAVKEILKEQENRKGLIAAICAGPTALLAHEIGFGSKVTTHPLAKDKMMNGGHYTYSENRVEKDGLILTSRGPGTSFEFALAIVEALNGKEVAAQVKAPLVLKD

In this assay the target is Parkinson's disease protein 7 (PARK7/DJ1) (human, UniProt Q99497). Kind of assay: primary screen, percent inhibition; read as competition with a fluorescent probe by fluorescence polarization; higher = more effect of the substance. To be noted: 100 µM. In a few lines:
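Fluorescence-polarization probe displacement (JYQ-107, 20 nM final, 2 h) after 2 h preincubation of PARK7 (0.2 μM final) with each fragment at 100 μM final. Read-out ex/em 480/520 nm; remaining activity derived from FP signal loss relative to reference controls.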
Turning to `CC1CC(N2CC=C(c3ccc(F)cc3)CC2)C(=O)O1` (stereo not shown), the Inhibition % is 5.18%.

On to `CCN(c1ccc(NC(=O)CCl)cc1)C(C)C.Cl`, for which the Inhibition % was determined as 98.6%.

With `CC1(CO)CCCC1Nc1ccc(C#N)nc1` (stereo not shown), the Inhibition % is recorded as 6.61%.

Consider `CN(Cc1cccc(F)c1)S(=O)(=O)F`, for which the Inhibition % is listed as 8.98%.

Take `Cc1cc(C=C(C#N)C(=O)O)c(C)n1CC1CCCO1` (stereo not shown): the Inhibition % turned out to be 11.7%.

For `O=C(CCl)NCCc1ccc(Cl)cc1`, the Inhibition % is listed as 41.2%.

Take `O=C(CCl)NCc1cccs1`: the Inhibition % is reported as 3.94%.

Turning to `C=CC(=O)NCCC1CCCCO1` (stereo not shown), the Inhibition % is 2.29%.

In the case of `O=C(CCl)Nc1cccc(C(=O)O)c1`, the Inhibition % amounted to 13.2%.

On to `N#Cc1ccn(-c2ccccc2)n1`, for which the Inhibition % is on record as 6.25%.

On to `Cc1ccn(S(=O)(=O)c2ccc(C(C)(C)C)cc2)n1`, for which the Inhibition % is 4.34%.

`CN(C)S(=O)(=O)c1ccc2c(c1)CCCN2C(=O)CCl`: the Inhibition % was 8.14%.

Take `O=S(=O)(F)c1ccccc1C(F)(F)F`: the Inhibition % stood at 11.3%.

On to `CC1(C)OB(c2cccc(Cl)c2)OC1(C)C`, for which the Inhibition % was -3.11%.

With `C=CC(=O)N1CCC(c2nc(C(F)(F)F)c[nH]2)CC1`, the Inhibition % is listed as 0.0839%.

As to `CCc1cc2c(=O)n(CCS(=O)(=O)F)cnc2s1`, the Inhibition % came out at 9.17%.

Take `Cc1cc(NS(=O)(=O)c2ccc(S(=O)(=O)F)cc2)c[nH]c1=O`: the Inhibition % was determined as 92.6%.

For `C=CC(=O)N1CCCC(N(C)Cc2noc(C)n2)CC1` (stereo not shown), the Inhibition % came out at 1.13%.

On to `C#CC(=O)Nc1ccc(CC(=O)O)cc1`, for which the Inhibition % is given as 0.397%.

For the molecule `C=CC(=O)Nc1ccccc1`, the Inhibition % was found to be 3.57%.

As to `COCC(=O)Nc1ccc(S(=O)(=O)F)cc1`, the Inhibition % came out at 13.6%.

Turning to `O=C1CCN1c1ccc(O)cc1`, the Inhibition % is 5.37%.

As for `CC1(C)OB(c2cncc(F)c2)OC1(C)C`, the Inhibition % was determined as 4.04%.

With `O=C(CCl)NC1CCCCNC1=O` (stereo not shown), the Inhibition % was determined as 13.7%.

Consider `O=C(CCl)NC1CCN(C(=O)CCc2ccccc2)CC1`, for which the Inhibition % is 11.9%.

Regarding `Nc1cccc(OC2CC(=O)N2)c1` (stereo not shown), the Inhibition % was 18.6%.

Take `O=C(O)c1ccc(C2OCCO2)cc1`: the Inhibition % turned out to be 7.82%.

Consider `CN(CCOc1ccccc1F)C(=O)CCl`, for which the Inhibition % was 94.1%.

As for `O=C(CCl)Nc1ccc(Cl)cc1Cl`, the Inhibition % was 18%.

As to `Cc1cc(C(=O)CCl)c(C)n1-c1nccs1`, the Inhibition % is 4.37%.

For the molecule `CN(C(=O)CCl)c1ccccc1`, the Inhibition % came out at 79.7%.

Consider `O=C(CCl)Nc1ccc(S(=O)(=O)N2CCCC2)cc1`, for which the Inhibition % was determined as 85.4%.

As to `CC1(C)COCCN1Cn1nc(-c2ccccc2)oc1=O`, the Inhibition % was 8.59%.

Regarding `O=C(CCCl)Nc1ccccc1F`, the Inhibition % stood at 6.72%.

With `COc1cccc(CNC(=O)n2ccnc2)c1`, the Inhibition % amounted to 95.1%.

As for `O=C(c1cccc(S(=O)(=O)F)c1)N1CCCn2ncc(C3CC3)c21`, the Inhibition % amounted to 6.74%.

For the molecule `Cc1ccc(CN(C)C(=O)CCl)o1`, the Inhibition % is on record as 40.8%.

For `CCN(CC1COc2ccccc2O1)C(=O)CCl` (stereo not shown), the Inhibition % is given as 21.2%.

`C=CC(=O)NC1C2Cc3ccccc3C21` (stereo not shown): the Inhibition % is 11.1%.

Regarding `C=CC(=O)Nc1cc(NC(=O)C2CCC2)ccc1F`, the Inhibition % stood at 19.5%.

In the case of `O=C(CCl)N1c2ccccc2CCc2ccccc21`, the Inhibition % is on record as 61%.

For `N#CC(=Cc1ccco1)C(=O)Nc1nnc(C(F)F)s1`, the Inhibition % turned out to be 4.49%.

Turning to `O=C(CCl)Nc1ccc2c(c1)OCCCO2`, the Inhibition % is 57.7%.

Consider `C=CC(=O)N(Cc1cccc(-c2cccnc2)c1)C1CC1`, for which the Inhibition % stood at 12.4%.

With `CN(CCOc1ccc(Cl)cc1)C(=O)CCl`, the Inhibition % is listed as 63.6%.

For the molecule `O=S(=O)(F)c1ccc(C(F)(F)F)cn1`, the Inhibition % is 6.36%.

For the molecule `CCN(Cc1ccc(Cl)s1)C(=O)CCl`, the Inhibition % came to 9.61%.

In the case of `COC1CS(=O)(=O)CC1Cl` (stereo not shown), the Inhibition % came to 8.34%.

`N#CC=C1NC(=O)c2ccccc2S1`: the Inhibition % turned out to be 28.7%.

Turning to `N#CC1(NC(=O)CCl)CCC1`, the Inhibition % was found to be 20.1%.

For the molecule `O=C(CCl)Nc1ccc(OC(F)(F)F)cc1`, the Inhibition % was found to be 86%.

On to `Cl.O=C(CCl)NCC(c1ccccc1Cl)N1CCCC1` (stereo not shown), for which the Inhibition % is 3.25%.

As to `C=CC(=O)NCC1CCC=CO1` (stereo not shown), the Inhibition % is recorded as 6.04%.

For the molecule `COc1cc(SC#N)ccc1O`, the Inhibition % is recorded as 15.4%.

Regarding `C=CC(=O)NC[C@H]1CC[C@H](c2ccccc2)O1`, the Inhibition % came out at 2.73%.

As to `Cc1cc(C(=O)CCl)c(C)n1CC(N)=O`, the Inhibition % turned out to be 4.29%.

In the case of `C=CC(=O)N1C[C@]2(C)CC[C@@H](C2)C1(C)C`, the Inhibition % was determined as 15%.

Turning to `O=S(=O)(F)c1ccc2[nH]ncc2c1`, the Inhibition % is 53%.

As to `CC1CC(N2CCc3c(nc(C4CC4)n3C)C2)C(=O)O1` (stereo not shown), the Inhibition % is reported as 5.37%.

`O=c1[nH]nc(-c2ccco2)o1`: the Inhibition % came out at 50.5%.

Turning to `C=CC(=O)N1CC(C)(C)C1c1cccs1` (stereo not shown), the Inhibition % was 8.35%.

In the case of `O=C(Nc1ccc(Cl)cc1)N1CCCCC1C1OCCO1` (stereo not shown), the Inhibition % worked out at 5.3%.

With `O=C(CCl)N(C1CC1)C1CCS(=O)(=O)C1` (stereo not shown), the Inhibition % is on record as 5.73%.

On to `O=C(O)Cc1ccc(CS)cc1`, for which the Inhibition % stood at 58.7%.

On to `C=CC(=O)NC1(c2ccc(C(F)(F)F)cc2)CC1`, for which the Inhibition % is listed as 6.09%.

As to `CC1(C)OB(c2ccc3cc(N)ccc3c2)OC1(C)C`, the Inhibition % turned out to be 87.8%.

Take `Cc1nccc(NS(=O)(=O)c2ccc(S(=O)(=O)F)cc2)n1`: the Inhibition % is 57.9%.

With `CC(OS(C)(=O)=O)C(C)c1ccc2ccccc2n1.Cl` (stereo not shown), the Inhibition % is on record as 24.3%.

For `C=CS(=O)(=O)c1cccc(C#N)c1`, the Inhibition % was found to be 6.17%.

For `CC1Cc2ccccc2N1C(=O)CCl` (stereo not shown), the Inhibition % is 8.22%.

`O=C(CCl)c1ccc(F)c(F)c1`: the Inhibition % was 22.1%.

Consider `O=C(CCCl)Nc1ccc2c(c1)OCCO2`, for which the Inhibition % is on record as 7.65%.

`C=CC(=O)Nc1ccccn1`: the Inhibition % stood at 3.17%.

Regarding `C=CC(=O)N1CCCCC1c1noc(C)n1` (stereo not shown), the Inhibition % is 3.88%.

For `O=c1onc(-c2cccnc2)n1Cc1cc(F)cc(F)c1`, the Inhibition % worked out at 16.6%.

Regarding `CS(=O)(=O)OCC1CCCNC1=O` (stereo not shown), the Inhibition % is 7.7%.

In the case of `O=C(CCl)Nc1ccccc1N1CCCC1=O`, the Inhibition % is recorded as -0.367%.

In the case of `CCN(Cc1ccc(OC)c(F)c1)C(=O)CCl`, the Inhibition % was 10%.

With `C=CC(=O)NCC1c2ccccc2C(=O)N1C` (stereo not shown), the Inhibition % was 7.14%.

For `CCc1noc(CC)c1CNCc1ccccc1B(O)O`, the Inhibition % is recorded as 2.29%.

Consider `COc1ccc(N2CCN(C(=O)CCl)CC2)cc1`, for which the Inhibition % is 28.8%.

For the molecule `Cc1csc(-n2c(C)cc(C(=O)CCl)c2C)n1`, the Inhibition % worked out at 51%.

Regarding `COc1ccc(C2=NC(=Cc3csc(C)n3)C(=O)O2)cc1`, the Inhibition % is recorded as 14.1%.

Turning to `CC(=O)c1ccc(F)c(B2OC(C)(C)C(C)(C)O2)c1`, the Inhibition % was 5.97%.

As to `Sc1ccc2ccccc2n1`, the Inhibition % is on record as 14.2%.
